These results are taken from ChEMBL document CHEMBL3433997, “St. Jude Leishmania screening dataset” (2016).

Format in all cases: functional
Experiment [1] deals with Solute carrier family 2, facilitated glucose transporter member 1 (Homo sapiens) (UniProt P11166). Kind of experiment: ST_JUDE_LEISH: Cytotoxicity at 2uM final concentration against transgenic Leishmania Mexicana promastigotes LmGLUT1 that are glucose transport deficient and complemented with the human glucose transporter GLUT1. Activity is measured by DNA content using SYBR green in vitro.
Solute carrier family 2, facilitated glucose transporter member 1 (Homo sapiens), sequence (P11166 whole entry): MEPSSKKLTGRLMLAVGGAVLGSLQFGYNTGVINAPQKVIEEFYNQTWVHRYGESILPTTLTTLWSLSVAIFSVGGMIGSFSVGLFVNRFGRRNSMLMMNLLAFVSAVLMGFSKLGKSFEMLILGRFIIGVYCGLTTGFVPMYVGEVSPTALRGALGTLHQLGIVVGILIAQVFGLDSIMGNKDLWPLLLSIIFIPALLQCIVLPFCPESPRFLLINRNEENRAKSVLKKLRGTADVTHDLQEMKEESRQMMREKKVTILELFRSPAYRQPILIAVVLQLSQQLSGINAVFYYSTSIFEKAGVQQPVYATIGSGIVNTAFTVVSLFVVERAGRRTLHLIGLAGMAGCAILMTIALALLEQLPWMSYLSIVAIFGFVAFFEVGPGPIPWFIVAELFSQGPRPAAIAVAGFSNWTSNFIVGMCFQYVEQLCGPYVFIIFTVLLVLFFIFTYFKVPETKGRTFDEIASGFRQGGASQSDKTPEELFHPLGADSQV

For experiment [2], the target named is Hexose transporter 1 (Plasmodium falciparum) (UniProt O97467). The experiment in a line: ST_JUDE_LEISH: Cytotoxicity at 2uM final concentration against transgenic Leishmania Mexicana promastigotes LmPfHT that are glucose transport deficient and complemented with the Plasmodium falciparum hexose transporter. Activity is measured by DNA content using SYBR green in vitro.

Experiment [3] has as its target Glucose transporter (Leishmania mexicana) (UniProt O61059). The experiment in a line: ST_JUDE_LEISH: Cytotoxicity at 2uM final concentration against transgenic Leishmania Mexicana promastigotes LmGT2 that are glucose transport deficient and complemented with the L. Mexicana glucose transporter 2. Activity is measured by DNA content using SYBR green in vitro.

For orientation: inhibition means the change of the read-out against control, counted positive when it falls. As for `COc1ccc2nc3cc(Cl)ccc3c(NCCO)c2c1`, the inhibition is 2.8% in experiment [1], -1.06% in experiment [2] and 2.4% in experiment [3].

Take `Cc1cccc(-n2c(=O)c3c4c(sc3n3c(SCCC(C)C)nnc23)CCCC4)c1`: the inhibition in experiment [1] is 0.75%; in experiment [2], 1.59%; in experiment [3], -0.43%.

In the case of `CCCCCCn1c(Sc2ccc(C#N)c([N+](=O)[O-])c2)nnc1-c1cc(OC)cc(OC)c1`, the values for the inhibition in experiment [1], in experiment [2] and in experiment [3] were 5.8%, 6.04% and 4.53%, respectively.

On to `COc1ccc(NCCCNc2ccnc3ccccc23)cc1`, for which the figures for the inhibition in experiment [1], in experiment [2] and in experiment [3] were 5.01%, 4.48% and 1.73%, respectively.

Consider `COc1ccc(CNc2nccc3ccc(-c4ccc5nccn5c4)cc23)cc1`, for which the inhibition is 1.79% in experiment [1], 0.03% in experiment [2] and -1.93% in experiment [3].

In the case of `CCOC(=O)[C@H](Cc1cccc2ccccc12)NC(=O)[C@H](CCC(=O)OC(C)(C)C)NC(=O)c1ccc(N(C)Cc2cnc3nc(N)nc(N)c3n2)cc1`, the results for the inhibition in experiment [1], in experiment [2] and in experiment [3] were 3.47%, 4.12% and 3.56%, respectively.

With `N#Cc1ccc2c(c1)CCN(CCC1CCC(NC(=O)/C=C/c3cccc4cc[nH]c34)CC1)CC2` (centres undefined), the figures for the inhibition in experiment [1], in experiment [2] and in experiment [3] were 8.95%, 9.87% and 3.01%, respectively.

On to `NC1=NC2(CCCCC2)N(Cc2ccc(Cl)c(Cl)c2)C(N)=N1`, for which the inhibition in experiment [1] is -1.03%; in experiment [2] it was -0.28%; in experiment [3], -0.42%.

In the case of `CSc1nc2cc3c(cc2n1C(=O)c1ccc(C)cc1)OCCO3`, the inhibition stood at 6.31% in experiment [1], 4.48% in experiment [2] and 2.89% in experiment [3].

Regarding `Cc1cccc2nc(-c3ccc(-c4ccc(CN5CCN(c6ccncc6)CC5)cc4)cc3)[nH]c12`, the figures for the inhibition in experiment [1], in experiment [2] and in experiment [3] were 33.3%, 29.1% and 13.4%, respectively.

With `CC(C)NCc1ccc(-c2ccc(-c3nc4cc(C(F)(F)F)ccc4[nH]3)cc2)cc1`, the results for the inhibition in experiment [1], in experiment [2] and in experiment [3] were 1.09%, -1.61% and 2.69%, respectively.

For the compound `NC(=O)c1ccccc1Nc1nc(Nc2cccc(N3CCN(CCO)CC3)c2)ncc1Cl`, the figures for the inhibition in experiment [1], in experiment [2] and in experiment [3] were 64%, 67.3% and 57.8%, respectively.

For `Cc1nc(-c2ccccc2)nc(N2CCN(C(=O)c3ccco3)CC2)c1Cc1ccccc1F`, the inhibition in experiment [1] stood at 7.73%; in experiment [2], 9.03%; in experiment [3] it was 7.76%.

`NCCCNc1ccc(-c2ccc(NC(=O)Nc3cc(C(F)(F)F)ccc3F)cc2)cn1`: the inhibition stood at 2.29% in experiment [1], 2.81% in experiment [2] and 1.11% in experiment [3].

In the case of `COc1cccc(C2C(C(=O)Nc3ccccc3)=C(C)N=c3sc(=Cc4ccc(O)cc4)c(=O)n32)c1` (centres undefined), the inhibition in experiment [1] stood at 19.2%; in experiment [2] it was 27.8%; in experiment [3], 16.8%.

As to `Cc1ccc(N2CCc3c(-c4cc5cccnc5nc4C)cc(C)nc32)c(Cl)c1`, the inhibition in experiment [1] worked out at 4.06%; in experiment [2] it was 6.18%; in experiment [3], 3.42%.

As for `Cc1ccc(Cn2ncc(NC3CCNCC3)c(Cl)c2=O)cc1NC(=O)Nc1ccc(-c2ccccc2)cc1`, the inhibition in experiment [1] turned out to be 5.14%; in experiment [2], 9.28%; in experiment [3], 5.29%.

Take `c1cc(CNCc2ccc3c(c2)OCO3)cc(-c2cccc(CNc3ccc4ncccc4c3)c2)c1`: the inhibition in experiment [1] was 0.81%; in experiment [2], 1.4%; in experiment [3], -0.38%.

On to `O=C(Nc1ccc(Oc2ccccc2)cc1)N[C@@H](Cc1ccc(O)cc1)C(=O)NC1CCN(Cc2ccc(O)c([N+](=O)[O-])c2)C1` (some centres undefined), for which the inhibition in experiment [1] came out at 2.19%; in experiment [2] it was 1.19%; in experiment [3], 0.33%.

For the compound `COc1ccccc1CCNc1nc(C)cc(N[C@@H](CC(C)C)C(=O)NCc2cccs2)n1`, the inhibition in experiment [1] was 6.71%; in experiment [2], 5.41%; in experiment [3], 4.04%.

Take `COc1ccc2nccc([C@@H](O)CN3CCC(NCc4nc5ccccc5s4)CC3)c2c1`: the figures for the inhibition in experiment [1], in experiment [2] and in experiment [3] were 4.29%, 6.41% and -0.69%, respectively.

As for `c1ccc(CCNCc2cccc(-c3ccccc3CNCc3ccc4c(c3)OCO4)c2)nc1`, the figures for the inhibition in experiment [1], in experiment [2] and in experiment [3] were 0.71%, 0.88% and 0.68%, respectively.

`CN1CCN(c2ccnc3ccc(NC(=O)Nc4ccc(-c5ccncc5)c(C#N)c4)cc23)CC1`: the inhibition in experiment [1] is -0.68%; in experiment [2], -2.42%; in experiment [3], -2.77%.

Consider `Oc1cccc(-c2cnc3ccc(NCc4ccc(F)cc4)nn23)c1`, for which the inhibition in experiment [1] was -3.17%; in experiment [2], 0.63%; in experiment [3] it was -1.63%.

For `Cc1ccc(C(=O)Nc2ccc(Nc3ccnc4cc(-c5ccccn5)ccc34)cc2O)cc1`, the inhibition amounted to 7.39% in experiment [1], 10% in experiment [2] and 4.76% in experiment [3].

As to `CCOc1ccc2c(=NN=Cc3cccc(Cl)c3)cc(C)[nH]c2c1`, the inhibition in experiment [1] came out at 8.03%; in experiment [2], 6.27%; in experiment [3], 16%.

For `COc1ccccc1N1CCN(CCCCNC(=O)c2ccc(NC(=O)c3ccc(C(F)(F)F)cc3)cc2)CC1`, the inhibition is -0.92% in experiment [1], -0.29% in experiment [2] and -0.69% in experiment [3].

As to `CCCN1CCN(c2cc(NCC)c3c4c(onc24)-c2ccccc2C3=O)CC1`, the inhibition in experiment [1] is 7.98%; in experiment [2], 8.22%; in experiment [3], 6.9%.

For `O=c1cc(NCCCNCc2sc(Br)c(Br)c2Br)[nH]c2ccccc12`, the inhibition in experiment [1] was 10.5%; in experiment [2], 9.87%; in experiment [3] it was 10.4%.

Regarding `CCn1c(CN2CCN(Cc3ccccc3)CC2)nc2cc(NC(=O)c3cccs3)ccc21`, the inhibition is 1.2% in experiment [1], 1.22% in experiment [2] and -1.93% in experiment [3].

As to `CCCCCCN1CCN(Cc2cccc(NC(=O)c3ccc(Cl)c(Cl)c3)c2)CC1`, the inhibition in experiment [1] was 5.8%; in experiment [2], 6.59%; in experiment [3], 4.85%.

On to `O=S(=O)(NCCN1CCCC1)c1cccc(-c2ccccc2CNC2Cc3ccccc3C2)c1`, for which the inhibition in experiment [1] came to 60.1%; in experiment [2] it was 16%; in experiment [3], 10.6%.

As to `CC(C)(C)c1ccc(-c2cc3c(ccc4nc(N)nc(N)c43)[nH]2)cc1`, the results for the inhibition in experiment [1], in experiment [2] and in experiment [3] were 1.02%, 1.64% and -0.3%, respectively.
